Reference: PubChem BioAssay (NCATS)
Results filed as inconclusive are left out. Calls of active or inactive are those of the source. Calls follow the shape of the dose curve; as a rule, active = well fitted inhibition curve with a large enough effect; inconclusive = small, poorly fitted or top-dose-only effect; inactive = flat fitted curve, though single readings scatter.

Legend:
KB-3-1 = test: Cytotoxic Profiling of Annotated Libraries Using Quantitative High-Throughput Screening (AID 1296008); conditions: Five cell lines viability, CellTiter-Glo ATP luminescence, 48-72 h; max response: hits give low values; also: potency is read from the fitted curve at half-maximal effect; as to max response: % is scaled to controls: 0 for no effect and ±100 for the full control effect
In short: (§1)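 Cytotoxicity was measured as CellTiter-Glo ATP luminescence, read after 10 min at room temperature. Compound treatment of the cells lasted 48 or 72 hr at 37 degrees Celsius in a qHTS format.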

PC49 = test: qHTS profiling for inhibitors of Plasmodium falciparum proliferation (AID 504749); also: potency is read from the fitted curve at half-maximal effect; conditions: P. falciparum in erythrocytes, SYBR Green DNA, 72 h; series mostly up to 28.7 µM
In short: (§2)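 Infected RBCs, 0.3% parasitemia/2.5% Hct final; cpd 72 h, 37 C, 5% CO2; lysis buffer with saponin/triton/SYBR Green I, o/n RT dark; FI 485/535; norm. to artemisinin (0.29 uM) and DMSO.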

TAB113 = test: as above; conditions: P. falciparum in erythrocytes, SYBR Green DNA, 72 h; series mostly up to 28.7 µM
In short: as §2

W2 = test: as above; conditions: P. falciparum in erythrocytes, SYBR Green DNA, 72 h; series mostly up to 28.7 µM
In short: as §2

CRL-7250 = normal cell line; test: qHTS assay to identify novel small-molecules to repurpose for Merkel cell carcinoma treatment (AID 1296009); conditions: MCC and control cell lines, CellTiter-Glo viability, 72 h
In short: (§3)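 72 hr, 37 degree celsius; NPC 8-pt / MIPE 11-pt dose response; compound pinned in DMSO; CellTiter-Glo, 10 min RT, luminescence; normalized to no-cell and DMSO controls.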

PAD = test: qHTS profiling for inhibitors of Plasmodium falciparum proliferation (AID 504749); also: potency is read from the fitted curve at half-maximal effect; conditions: P. falciparum in erythrocytes, SYBR Green DNA, 72 h; series mostly up to 28.7 µM
In short: as §2

PC15 = test: as above; conditions: P. falciparum in erythrocytes, SYBR Green DNA, 72 h; series mostly up to 28.7 µM
In short: as §2

PC26 = test: as above; conditions: P. falciparum in erythrocytes, SYBR Green DNA, 72 h; series mostly up to 28.7 µM
In short: as §2

SC27B = test: as above; conditions: P. falciparum in erythrocytes, SYBR Green DNA, 72 h; series mostly up to 28.7 µM
In short: as §2

TAB109 = test: as above; conditions: P. falciparum in erythrocytes, SYBR Green DNA, 72 h; series mostly up to 28.7 µM
In short: as §2

TAB165 = test: as above; conditions: P. falciparum in erythrocytes, SYBR Green DNA, 72 h; series mostly up to 28.7 µM
In short: as §2

HaCat [1] = test: Cytotoxic Profiling of Annotated Libraries Using Quantitative High-Throughput Screening (AID 1296008); conditions: Five cell lines viability, CellTiter-Glo ATP luminescence, 48-72 h; max response: hits give low values; also: potency is read from the fitted curve at half-maximal effect; as to max response: % is scaled to controls: 0 for no effect and ±100 for the full control effect
In short: as §1

NIH3T3 = test: as above; conditions: Five cell lines viability, CellTiter-Glo ATP luminescence, 48-72 h; max response: hits give low values
In short: as §1

HACAT [2] = test: qHTS assay to identify novel small-molecules to repurpose for Merkel cell carcinoma treatment (AID 1296009); conditions: MCC and control cell lines, CellTiter-Glo viability, 72 h; at 44.8 µM (top of the series) unless noted
In short: as §3

MCC-13 = test: as above; conditions: MCC and control cell lines, CellTiter-Glo viability, 72 h; series mostly up to 46 µM
In short: as §3

MCC-26 = test: as above; conditions: MCC and control cell lines, CellTiter-Glo viability, 72 h; series mostly up to 46 µM
In short: as §3

MKL-1 = test: as above; conditions: MCC and control cell lines, CellTiter-Glo viability, 72 h; series mostly up to 46 µM
In short: as §3

HEK293 = test: Cytotoxic Profiling of Annotated Libraries Using Quantitative High-Throughput Screening (AID 1296008); conditions: Five cell lines viability, CellTiter-Glo ATP luminescence, 48-72 h; max response: hits give low values; also: potency is read from the fitted curve at half-maximal effect; as to max response: % is scaled to controls: 0 for no effect and ±100 for the full control effect
In short: as §1

[3] = at 44.8 µM (top of the series) unless noted
Also: nearly all actives have a fitted effect of over 60% in size.

CN[C@@H](C)Cc1ccccc1
inactive: max response (KB-3-1) -3.3%

COc1ccc2c(c1)C13CCCC[C@@H]1C(C2)N(C)CC3 (stereo not given in full)
inactive: Potency (TAB113) | max response (KB-3-1) 18.3%
active: Potency (PC49) 3550 nM | Potency (W2) 1200 nM

S=P(N1CC1)(N1CC1)N1CC1
inactive: outcome (CRL-7250; [3]) inactive [at 92 µM]

CCCC(C)(COC(N)=O)COC(N)=O
inactive: Potency (PAD) | Potency (PC15) | Potency (PC26) | Potency (PC49) | Potency (SC27B) | Potency (TAB109) | Potency (TAB113) | Potency (TAB165) | max response (KB-3-1) 1.51%

Nc1ccn(C[C@@H](CO)OCP(=O)(O)O)c(=O)n1
inactive: max response (KB-3-1) -9.56%

CC(C)(Sc1cc(C(C)(C)C)c(O)c(C(C)(C)C)c1)Sc1cc(C(C)(C)C)c(O)c(C(C)(C)C)c1
inactive: outcome (CRL-7250; [3])

O=C(Nc1ccc(Br)cc1)c1cc(Br)cc(Br)c1O
inactive: Potency (PAD) | Potency (PC15) | Potency (PC26) | Potency (PC49) | Potency (SC27B) | Potency (TAB109) | Potency (TAB113) | Potency (TAB165) | Potency (W2) | outcome (HaCat [1]) | max response (KB-3-1) -24% | max response (NIH3T3) -23.1% | outcome (HACAT [2]) | outcome (MCC-13) | Potency (MCC-26) | Potency (MKL-1)

CC1(C)Oc2ccc(C#N)cc2[C@@H](N2CCCC2=O)[C@@H]1O
inactive: outcome (CRL-7250; [3])

CN(C)C(=O)COC(=O)Cc1ccc(OC(=O)c2ccc(N=C(N)N)cc2)cc1
inactive: outcome (CRL-7250; [3])

CN1C[C@H](C(=O)N[C@]2(C)O[C@@]3(O)[C@@H]4CCCN4C(=O)[C@H](Cc4ccccc4)N3C2=O)C=C2c3cccc4[nH]cc(c34)C[C@H]21
inactive: max response (KB-3-1) -3.72%
active: Potency (PAD) 199 nM | Potency (PC15) 794 nM | Potency (PC26) 1690 nM | Potency (PC49) 1580 nM | Potency (SC27B) 708 nM | Potency (TAB109) 1120 nM | Potency (TAB113) 794 nM | Potency (TAB165) 447 nM | Potency (W2) 53.6 nM

CN1C(=O)CC(=O)N(c2ccccc2)c2cc(Cl)ccc21
inactive: Potency (PAD) | Potency (PC15) | Potency (PC26) | Potency (PC49) | Potency (SC27B) | Potency (TAB109) | Potency (TAB165) | Potency (W2) | max response (KB-3-1) 9.14%

Cc1nc(-c2ccc(Cl)cc2)oc1COC(C)(C)C(=O)O
inactive: outcome (CRL-7250; [3])

COC(=O)C(c1ccccc1)C1CCCCN1 (stereo not given)
active: Potency (W2) 4260 nM
inactive: Potency (PAD) | Potency (PC15) | Potency (PC26) | Potency (SC27B) | Potency (TAB109) | Potency (TAB113) | Potency (TAB165) | max response (KB-3-1) 5.58%

O=C(O)c1ccccc1-c1ccc(C(F)(F)F)cc1
inactive: outcome (CRL-7250; [3])

O=c1oc2ccccc2c(O)c1Cc1c(O)c2ccccc2oc1=O
inactive: Potency (PAD) | Potency (PC15) | Potency (PC26) | Potency (PC49) | Potency (SC27B) | Potency (TAB109) | Potency (TAB113) | Potency (TAB165) | Potency (W2) | outcome (HaCat [1]) | outcome (NIH3T3) | outcome (HACAT [2]) | outcome (MCC-13) | Potency (MCC-26) | Potency (MKL-1)

CN=C(NC#N)NCCSCc1nc[nH]c1C
inactive: outcome (CRL-7250; [3])

COc1cccc(C(=O)CCN[C@@H](C)[C@H](O)c2ccccc2)c1
inactive: outcome (HaCat [1]) | max response (KB-3-1) 25.7% | max response (NIH3T3) -18.8% | outcome (HACAT [2]) | outcome (MCC-13)

Cc1nnc2n1-c1ccc(Cl)cc1C(c1ccccc1)=NC2
inactive: Potency (PAD) | Potency (PC15) | Potency (PC26) | Potency (PC49) | Potency (SC27B) | Potency (TAB113) | Potency (TAB165) | max response (KB-3-1) -2.21%
active: Potency (W2) 4780 nM

CCC(C(=O)OCCN(CC)CC)c1ccccc1 (stereo not given)
inactive: outcome (CRL-7250; [3])

Cc1nnc2n1-c1ccc(Cl)cc1C(c1ccccc1Cl)=NC2
inactive: max response (KB-3-1) 1.66%

C[C@]12CCC(=O)C=C1CC[C@@H]1[C@H]3CC[C@](C)(O)[C@@]3(C)CC[C@@H]12
active: Potency (HEK293) 30900 nM
inactive: outcome (MCC-13) | Potency (MCC-26)

CC(C)NCC(O)c1ccc(NS(C)(=O)=O)cc1 (stereo not given)
inactive: outcome (CRL-7250; [3])

Oc1ccccc1-c1nnco1
inactive: outcome (CRL-7250; [3])

Nc1ccc(S(=O)(=O)Nc2ccnn2-c2ccccc2)cc1
inactive: outcome (CRL-7250; at 17.4 µM (top of the series)) | outcome (CRL-7250; at 44.8 µM (top of the series))

O=C(COCCOCCOCC(=O)Nc1c(I)cc(I)c(C(=O)O)c1I)Nc1c(I)cc(I)c(C(=O)O)c1I
inactive: outcome (CRL-7250; [3])

CCCCCCCCCCCCCCCCCC(=O)OCC(O)CO (stereo not given)
inactive: outcome (CRL-7250; [3])

Cc1cc(O)c2c(O)c3c(O)cccc3cc2c1
inactive: outcome (CRL-7250; [3])

COC(=O)[C@@H]1[C@H]2C[C@H]3c4[nH]c5ccccc5c4CCN3C[C@@H]2CC[C@@H]1O
inactive: outcome (CRL-7250; [3])

N[C@@H](COP(=O)(O)O)C(=O)O
inactive: outcome (CRL-7250; [3]) inactive [at 17.4 µM]

COc1ccc2c(c1)c(CC(=O)OC/C=C(\C)CC/C=C(\C)CCC=C(C)C)c(C)n2C(=O)c1ccc(Cl)cc1
inactive: outcome (CRL-7250; [3])
